The values below come from PubChem BioAssay AID651690 (Sanford-Burnham Center for Chemical Genomics, 2012).

One may read the inhibition as the relative decrease from the control value, in per cent.

Some of the results follow. Activity calls are given as the source filed them. No stated cut-off is given here; in the data, active means inhibition mostly above about 32% (no sharp cut-off); inactive means mostly below about 29%.

Sequence of Sentrin-specific protease 1 (Homo sapiens) (Q9P0U3 419-644 limits assumed): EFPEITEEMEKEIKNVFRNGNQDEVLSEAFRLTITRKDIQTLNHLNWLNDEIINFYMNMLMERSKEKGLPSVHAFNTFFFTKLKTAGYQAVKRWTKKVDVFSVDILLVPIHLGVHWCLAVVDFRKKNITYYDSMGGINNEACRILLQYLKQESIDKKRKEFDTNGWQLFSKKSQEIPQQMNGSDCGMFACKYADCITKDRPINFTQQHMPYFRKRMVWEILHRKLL

This experiment has as its target Sentrin-specific protease 1 (Homo sapiens) (UniProt Q9P0U3). The experiment in a line: SENP1 SUMO protease blockers by rate readout – biochemical, kinetic FRET, single concentration, confirmation (AID 651690).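 Further: 0% = DMSO with enzyme and 100% = no enzyme substrate only.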 The following applies: recombinant SENP1, CyPet-SUMO1-YPet FRET kinetic cleavage; at 10 µM; active compounds read high.
For `Cc1cccc(C)c1Nc1c(-c2ccccc2O)nc2ncccn12`, the inhibition is 8.55% (inactive).

On to `COc1ccc(N2C(=O)C3C(C2=O)C(C(=O)c2ccccc2)N2CCCC32)cc1` (stereo unspecified), for which the inhibition is 23.7% (inactive). On to `CCCCCn1nnnc1-c1nc2cc3ccccc3cc2[nH]c1=O`, for which the inhibition is 56.7% (active).

Regarding `CCN(CC)S(=O)(=O)c1cc([N+](=O)[O-])ccc1N=Nc1c(O)n(C)c2ccccc12`, the inhibition was -1.62% (inactive). As to `Cn1c(-c2sc3cc(C(F)(F)F)cnc3c2-c2ccccc2)n[nH]c1=S`, the inhibition was 11.8% (inactive). `O=C1/C(=C/c2coc3ccc(O)cc3c2=O)SC(=S)N1c1ccccc1`: the inhibition is -0.025% (inactive). As for `Cc1ccc2c(c1)nnc1nnc(SCC(=O)O)n12`, the inhibition is 46.3% (active). For `c1coc(-c2nc3nc4ccccc4n3nc2-c2ccco2)c1` the value was 13.5% (inactive); for `O=C1CC[C@@H]2CC3(C[C@@H]4CCN1[C@H]24)Nc1cc([N+](=O)[O-])ccc1NC3=NC1CCCCC1` (stereo partly specified), 2.83% (inactive). To `Fc1cccc(Cc2c(-c3cccc(Cl)c3)nc3ccc(Br)cn23)c1` belongs 3.67% (inactive); to `Cc1cc(C(=O)N/N=C/c2ccc(N3CCOCC3)cc2)c(C)o1`, 17.6% (inactive); to `Cc1ccc(C(=O)N/N=C\c2cc(Br)c(Br)o2)cn1`, 14.5% (inactive). To `COc1ccc(OC)c(C2C3=C(N=c4s/c(=C\c5cccc(O)c5)c(=O)n42)c2ccccc2CC3)c1` (stereo unspecified) belongs 19.3% (inactive); to `CCOC(=O)C1CCN(c2ncnc3c2c(-c2ccccc2)cn3-c2ccc(C)cc2)CC1`, 10.2% (inactive); to `O=C1C=C(c2cccc(Cl)c2O)C[C@@H](c2ccc(F)cc2)C1`, 74.6% (active). Regarding `CC(=O)c1cccc(-c2cnc3c(NC=O)cc(-c4ccc(N(C)C)cc4)cn23)c1`, the inhibition was 48.5% (active). On to `O=[N+]([O-])c1ccc(N=NNc2ccc([N+](=O)[O-])cc2)cc1`, for which the inhibition was 11.6% (inactive).

With `O=C(CCN1C(=O)/C(=C/c2cccs2)SC1=S)NNC(=O)c1cccc(O)c1`, the inhibition was 44.5% (active). For `N/C(=N\OC(=O)N1c2ccccc2Sc2ccccc21)c1ccc(Br)cc1` the value was 0.1% (inactive); for `COc1cc(/C=C2\CCCc3c2nc2ccccc2c3C(=O)O)cc(Cl)c1O`, 63.6% (active); for `O=C(NC(=O)c1ccccc1)Nc1ccccc1O`, -0.175% (inactive).
